Bioassay records deposited in PubChem by several laboratories.
Rows were chosen to be rich in hits. Some 2.7% of all compounds tested hit in one or more screens of this group.
Peg3 prom inh = Peg3 promoter activity inhibition; AID 588405; HeLa PEG-Prom luciferase reporter, luminescence, overnight; inhibition, % at 20 µM; 1.7% of 360,000 active;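 active = inhibition of at least 50% at 20 µM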
MITF TRPM1 inh = inhibitors of MITF-driven TRPM1 promoter in melanoma cells; SK-MEL-5 TRPM1 promoter luciferase, 24 h; inhibition, % at 12.5 µM; 0.83% of 330,000 active; AID 488899;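 active = mean inhibition across replicates of 60% or more, whatever share of single replicates reaches that level; inconclusive = some that reach 60%, reason not given; inactive = mean inhibition across replicates below 60%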
HIF-2a block = blocks HIF-2a reporter activity; 0.72% of 360,000 active; inhibition, % at 18.8 µM; AID 624352; 786-0 RCC cells HIF-2a reporter, luciferase luminescence, overnight;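 active = inhibition of the luminescence signal of 40% or more relative to plate controls, in a single-dose primary screen at 18.75 µM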
KKLEB cytotox = reduces viability of KKLEB cystic fibrosis airway cells; 0.36% of 360,000 active; activity change (cytotoxicity), % at 5 µM; KKLEB CF airway cells viability, ATPlite luminescence, overnight; active compounds read low; cells stimulated with P. aeruginosa culture filtrate;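 active = corrected activity change at or below -50% at 5 µM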
CF NFkB block = cystic fibrosis NF-kB activation inhibition; 0.86% of 360,000 active; inhibition, % at 5 µM; KKLEB NF-kB-GFP reporter, PAF-induced, GFP fluorescence overnight;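 active = at least 50% inhibition at 5 µM, scaled per plate between neutral and stimulator controls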;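 note: PAF is a Pseudomonas aeruginosa culture filtrate used as stimulus; plate controls were PAF-stimulated DMSO wells for no effect and unstimulated DMSO wells for full effect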
Shn3 3UTR inh = inhibitors of Schnurri-3 3'UTR reporter in osteoblasts. Clone20 osteoblast Shn3 3'UTR firefly luciferase, 24 h. inhibition, % at 12.5 µM. 0.52% of 360,000 active. AID 588674;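 active = mean inhibition of at least 75% with every replicate also reaching 75%; inconclusive = mean inhibition at least 75% but some replicate below; inactive = mean inhibition below 75%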;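 note: 0% = median of neutral control wells and 100% = pilot-screen positive control compound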
* hit, by the source's call; ? = inconclusive; · = no result given; ! = not confirmed by another sample.

SMILES	Peg3 prom inh	MITF TRPM1 inh	HIF-2a block	KKLEB cytotox	CF NFkB block	Shn3 3UTR inh
O=C1C(=O)N(CCS(=O)(=O)c2ccccc2)c2ccc(Cl)cc21	64*	5	7	-8	0	-7
C[C@@H]1CN([C@@H](C)CO)C(=O)CCCn2nncc2CO[C@@H]1CN(C)S(=O)(=O)c1cccc(F)c1	-11	·	7	-1	-11	-21
CCCCCCCCCCCCCCCC[n+]1cccc(C(=O)N(CC)CC)c1	105*	18	46*	-93*!	91*!	76
COc1ccc(C(=O)Nc2ccccc2C(=O)NCc2cccnc2)cc1OC	14	1	2	0	8	-3
CCCCCc1cc(=O)oc2c(C(CCN3CCN(c4ccccc4)CC3)c3ccc4c(c3)OCO4)c(OC)cc(OC)c12 (stereo unspecified)	-2	10	9	-16	28	38
Oc1c(C(Nc2ccccn2)c2ccccn2)ccc2cccnc12 (stereo unspecified)	54*	71*	-17	-16	-4	84
O=C1/C(=C/c2ccncc2)CCC/C1=C\c1ccncc1	101*	96*	93*	-36	86*	72
OC(CNCc1ccco1)Cn1c2ccc(Br)cc2c2cc(Br)ccc21 (stereo unspecified)	98*	3	-19	-28	17	18
COC(=O)c1cnc(Nc2nc(C(N)Cc3ccc(Cl)cc3)cs2)nc1C(F)(F)F (stereo unspecified)	96*	·	17	-16	16	-2
COc1ccc(C(C#N)=C2C=C(Cl)C(=NO)C=C2Cl)cc1	-15	·	-126	4	68*	-7
COc1ccccc1-c1cccc([C@@H]2C[C@H]3[C@H](CON3C)CN2C(C)=O)c1	17	-8	4	2	-8	3
Cc1ccc(NC2=CC(=O)C(=O)c3ccccc32)cc1	-137	95*	-47	-29	59*	5
COc1ccc2[nH]c3nc(SCC(=O)NNC(=O)c4ccc(OC)c(OC)c4)nnc3c2c1	6	5	-9	16	-6	5
O=C1C=C(c2c(O)ccc3ccccc23)c2ccccc2C1=O	107*	?	84*	-36	88*	96*
C[C@H](CO)N1C[C@H](C)[C@@H](CN(C)Cc2ccc(C(=O)O)cc2)Oc2ncc(-c3ccc(C(=O)N(C)C)cc3)cc2C1=O	1	·	3	15	1	8
O=C(COc1coc(CN2CCc3ccccc32)cc1=O)Nc1cccc(F)c1	14	4	6	-56*	64*	-7
Cc1cc(-c2nn(-c3ccccc3)cc2/C=C2\SC(N)=NC2=O)ccc1OC(C)C	78*	-6	4	12	-14	8
O=C(N/N=C/c1ccc(O)c(O)c1)c1cccc(S(=O)(=O)N2CCCCC2)c1	-1	5	17	8	-11	-4
CCCS(=O)(=O)NC(=O)C1(C)CCCN(C(=O)c2c(OC)cccc2OC)C1 (stereo unspecified)	-5	·	3	-5	4	-1
Cc1ccc(S(=O)(=O)N2[C@@H](Cc3ccccc3)CO[C@H]2CC(=O)c2ccc(F)cc2)cc1	·	·	-10	·	·	·
O=C(Nc1cccnc1)c1ccc(N2CCOCC2)c([N+](=O)[O-])c1	-22	-7	-15	8	-5	-15
Cn1cnc([N+](=O)[O-])c1Sc1nc(N)nc2c1ncn2C1CC(O)C(CO)O1 (stereo unspecified)	50*	44	23	9	2	-18
COc1cccc(N=Nc2ccc3cccnc3c2O)c1	-16	43	-70	5	-25	90*
COC(=O)c1cc(NC(=O)/C=C/c2ccc3c(c2)OCO3)cc(C(=O)OC)c1	19	-2	22	-8	-13	22
Cc1ccc(-c2nc3ncccc3o2)cc1NC(=O)c1sc2ccccc2c1Cl	78*	45	8	-1	-2	85*
SMILES	Peg3 prom inh	MITF TRPM1 inh	HIF-2a block	KKLEB cytotox	CF NFkB block	Shn3 3UTR inh
CC1=C(C(=O)N(C(C)C)C(C)C)CC(CC(=O)NCCc2ccccn2)C(=O)N1CCCN1CCCC1=O (stereo unspecified)	4	·	-4	4	-19	-3
Cc1ccc2nc(/C(C#N)=C/c3ccc(-c4cccc([N+](=O)[O-])c4)o3)[nH]c2c1	115*	11	14	-8	-35	19
N#CNC(=Nc1ccccc1)SCc1ccc(C(=O)O)cc1	-4	3	1	2	7	-25
O=C1C(c2ccccc2)=[N+]([O-])c2ccccc21	88*	-8	-75	3	22	57
COc1ccc(C(=O)c2[nH]c(N)c(C(=O)NCCc3c[nH]c4ccccc34)c2-c2c(F)cccc2Cl)cc1	·	·	13	·	·	·
O=[N+]([O-])c1cc([N+](=O)[O-])c2cccnc2c1Oc1ccccc1O	51*	41	6	-11	16	43
CCCC(=O)N1CCOCC1c1cc(C(=O)NCc2ccccc2)no1 (stereo unspecified)	1	·	6	-3	-4	-12
O=C1CCc2cccc(O)c2N1	1	5	6	10	21	94*
COc1ccc(CC(N)c2csc(NC(=O)NCCc3ccccc3)n2)cc1 (stereo unspecified)	58*	·	8	-14	13	-2
COc1cccc2c1-c1c(O)cccc1C2=O	0	8	8	1	3	8
Cn1nc(-c2ccc(Cl)cc2)nc2c(=O)n(C)c(=O)nc1-2	·	·	·	·	·	118*
COc1cccc(/C=N/NC(=O)C(=O)Nc2ccccc2OC(F)(F)C(F)F)c1O	49	73*	-6	-9	9	83
Cc1ccc2nc(Cl)c3cc(C(=O)N(CCN(C)C)Cc4ccco4)sc3c2c1	93*	-5	-15	-32	14	16
Cc1cccc(C(=O)O/N=C(\N)Cc2ccc([N+](=O)[O-])cc2)c1	3	5	-7	3	-13	-3
CCOC(=O)[C@]12CCCC=C1N(Cc1ccccc1)C(=O)[C@H](CC(=O)N1CCC(c3ccccc3)CC1)C2	·	·	-6	·	·	·
O=C(Nc1cccc(-c2nc3ccccc3[nH]2)c1)c1cccc(NC(=O)c2ccco2)c1	104*	87*	-51	-59*	38	42
CCNC1CCC(Nc2ccnc3cc(Cl)ccc23)CC1 (stereo unspecified)	25	25	-24	11	-14	68
Cc1cc(Br)c2c(c1)/C(=C/C(=O)c1cccs1)C(=O)N2	69*	51	24	-1	33	97*
CCOc1ccc(/C=N/NS(=O)(=O)c2ccc(C)cc2)cc1OC	21	-8	19	6	5	7
COc1ccc(/C=N/Nc2ncnc3c2[nH]c2ccc(C)cc23)c(OC)c1OC	73*	2	-10	-7	9	0
